Assay in all cases: MAPPIT interaction score (arbitrary units); higher = stronger binary interaction signal, active = hit call of the paper
Assay [1] deals with CG7747. The settings on record: MAPPIT configuration: N-N; pair source set: Finley_Y2H.
Assay [2] has as its target CG8128. The settings on record: MAPPIT configuration: N-N; pair source set: Finley_Y2H.
Assay [3] has as its target CG8292. The note with it: MAPPIT configuration: N-N; pair source set: Curagen_low_conf.
Assay [4] has as its target CG9040. The settings on record: MAPPIT configuration: N-N; pair source set: Finley_Y2H.
For assay [5], the target named is CG8043. The settings on record: MAPPIT configuration: N-N; pair source set: DPIM.
For assay [6], the target named is CG8320. The settings on record: MAPPIT configuration: N-C; pair source set: screen_4.

A number with no mark means an inactive call.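 The calls were made as follows: active = MAPPIT score above the 99th percentile of random reference set scores in the same batch; inactive = at or below it.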
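Also: HEK293T cells with Epo stimulation, STAT-responsive firefly luciferase reporter, fold induction versus unstimulated cells divided by the larger fold induction of two negative controls lacking either bait or prey.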

B1: Shrm (protein)
chain: MKMRNHKENGNGSEMGESTKSLAKMEPENNNKISVVSVSKLLLKDSNGANSRSSNSNASFSSASVAGSVQDDLPHHNSSSSQLGQQHGSSLDQCGLTQAGLEEYNNRSSSYYDQTAFHHQKQPSYAQSEGYHSYVSSSDSTSATPFLDKLRQESDLLSRQSHHWSENDLSSVCSNSVAPSPIPLLARQSHSHSHSHAHSHSNSHGHSHGHAHSASSSSSSNNNSNGSATNNNNNNSSESTSSTETLKWLGSMSDISEASHATGYSAISESVSSSQRIVHSSRVPTPKRHHSESVLYLHNNEEQGDSSPTASNSSQMMISEEANGEESPPSVQPLRIQHRHSPSYPPVHTSMVLHHFQQQQQQQQDYQHPSRHHTNQSTLSTQSSLLELASPTEKPRSLMGQSHSMGDLQQKNPHQNPMLGRSAGQQHKSSISVTISSSEAVVTIAPQPPAGKPSKLQLSLGKSEALSCSTPNMGEQSPTNSIDSYRSNHRLFPVSTYTEPVHSNTSQYVQHPKPQFSSGLHKSAKLPVITPAGATVQPTWHSVAERINDFERSQLGEPPKFAYLEPTKTHRLSNPALKALQKNAVQSYVERQQQQQKEEQQLLRPHSQSYQACHVERKSLPNNLSPIMVGLPTGSNSASTRDCSSPTPPPPPRRSGSLLPNLLRRSSSASDYAEFRELHQAQGQVKGPSIRNISNAEKISFNDCGMPPPPPPPRGRLAVPTRRTSSATEYAPMRDKLLLQQAAALAHQQHHPQQHRHAQPPHVPPERPPKHPNLRVPSPELPPPPQSELDISYTFDEPLPPPPPPEVLQPRPPPSPNRRNCFAGASTRRTTYEAPPPTAIVAAKVPPLVPKKPTSLQHKHLANGGGGSRKRPHHATPQPILENVASPVAPPPPLLPRARSTAHDNVIASNLESNQQKRSNSKASYLPRQSLEKLNNTDPDHGIYKLTLTSNEDLVAHTKPSYGVTGKLPNNLPDVLPLGVKLHQQPKLQPGSPNGDANVTLRYGSNNNLTGNSPTVAPPPYYGGGQRYSTPVLGQGYGKSSKPVTPQQYTRSQSYDVKHTSAVTMPTMSQSHVDLKQAAHDLETTLEEVLPTATPTPTPTPTPTPPRLSPASSHSDCSLSTSSLECTINPIATPIPKPEAHIFRAEVISTTLNTNPLTTPPKPAMNRQESLRENIEKITQLQSVLMSAHLCDASLLGGYTTPLITSPTASFANEPLMTPPLPPSPPPPLEPEEEEEQEENDVHDKQPEIEELQLMQRSELVLMVNPKPSTTDMACQTDELEDRDTDLEAAREEHQTRTTLQPRQRQPIELDYEQMSRELVKLLPPGDKIADILTPKICKPTSQYVSNLYNPDVPLRLAKRDVGTSTLMRMKSITSSAEIRVVSVELQLAEPSEEPTNLIKQKMDELIKHLNQKIVSLKREQQTISEECSANDRLGQDLFAKLAEKVRPSEASKFRTHVDAVGNITSLLLSLSERLAQTESSLETRQQERGALESKRDLLYEQMEEAQRLKSDIERRGVSIAGLLAKNLSADMCADYDYFINMKAKLIADARDLAVRIKGSEEQLSSLSDALVQSDC
With B1, the MAPPIT interaction score in assay [1] is -0.185.

B2: bora (protein)
chain: MYNDEVRTPQALKNRYITNVNGLKCRARRNSHSNSSNSSAASATPTNGGKENGKYSPQMSGNVCTPPPKRLHKVRNPFEGAMADRLHLPLIASPSLFRSRTPQLSSTQFEWNIDEVSQLKPADVEPHETQFHDSPDPEQESKAQLAISAFFKESLIVPSPVDCPLRKQRIILNCSEDNTPISNKSRRMRDCEVQTELTLPPILPKALEDALRPYFQPHLAGRLSGRSKSSGGPDIFNSSMRRKLFDLHNVIVLGEQDTAEPSRSMVGSSPQGKQTMFAGRLSDSASGESSFGCLSPIRNLCGLPPGTPDNGTCSGKRKLLMHELELPSPIAPSEHLSRRLVHSKVEISVTEQHDTLSERTALKFTPDRSSSPMGGGLEHSDCSINQRVRRLRVNSTRQVVIETGDQPLFEETEGEEEEAESEDDEEADAMQLSTVSFNCSSSNSDTPRGHKRHRSAQRKNLSQSFSANLEEEADQTQGGAGSIQPAEPPSVAMPQQGARIPLYRADSGFNETSSTTFAFSQDLPLDVSMACCSTPSTRS
For the molecule B2, the MAPPIT interaction score in assay [1] is 1.91.

B3: crn (protein)
chain: MERPQKMPKVAKVKNKAPAEVQITAEQLLREAKERDLEILPPPPKQKISDPAELADYQQRKRKTFEDNLRKNRMVVSHWIKYAQWEEQQQEIQRARSIWERALDNEHRNVTLWLKYAEMEMKNKQVNHARNLWDRAVTIMPRVNQFWYKYTYMEEMLENVAGARQVFERWMEWQPEEQAWQTYVNFELRYKEIDRAREIYERFVYVHPDVKNWIKFARFEESHGFIHGSRRVFERAVEFFGDDYIEERLFIAFARFEEGQKEHDRARIIYKYALDHLPKDRTQELFKAYTKHEKKYGDRAGIEDVIVSKRKYQYEQEVAANPTNYDAWFDYLRLIEAEGDRDQIRETYERAISNVPPANEKNFWRRYIYLWINYALYEELEAEDAERTRQIYKTCLELIPHKQFTFSKLWLLYAQFEIRCKELQRARKALGLAIGMCPRDKLFRGYIDLEIQLREFERCRMLYEKFLEFGPENCVTWMKFAELENLLGDTDRARAIFELAVQQPRLDMPELLWKAYIDFEVALGETELARQLYERLLERTQHVKVWMSFAKFEMGLSHGDSGPDAELNVQLARRIYERANEMLRQLGDKESRVLLLEAWRDFERDASDSQEMQKVMDKMPRRIKKRQKIVSDNGVEEGWEEVFDYIFPEDEMARPNLKLLAAAKMWKTQKDNTVDDPPATAIASEPEPAADAAPADTTDSGD
On to B3, for which the MAPPIT interaction score in assay [2] is 2.14.

B4: Vha14-1 (protein)
chain: MALHSAIKGKLISVIGDEDTCVGFLLGGVGEINKNRHPNFMVVDKNTAVSELEDCFKRFLKRDDIDIILINQNCAELIRHVIDAHTSPVPAVLEIPSKDHPYDASKDSILRRARGMFNPEDLVR
Consider B4, for which the MAPPIT interaction score in assay [3] is -0.0476.

B5: Bre1 (protein)
chain: MSKRSADDATGSSCLVAAAAAGQPPIKKVHFEPHLIGPVSTLEEMDIKVLEFQNKKLAQRIEQRMRTEAELRHRIEQLEKRQTQDDAVLNVVNRYWNQLNEDIRVLLQRFDAETADELENRNENEVTTSFLAQLSTWDKEELDEKLANRVQVSKRAVAKIVQVIDRLMQRNEKITHVLKGDSLASAGSGSGAGAGGEEEQQQASGDAETTTSSAGVHALEETLKQTHIEIMSENHKLQNLNTSLHEKFHTMSLKMKEYQDAHTAKETENAELKNQIDELQYDLEKIHCRNDKLENHLAEAIEKLKAYHQIYGDPNKSTNSAKTPTTTGSGGATTSVNSQLLEELQKELEEYRELANNRLQELDKLHATHRETLKEVEKLKMDIRQLPESVIVETTEYKCLQSQFSVLYNESMQIKTMLDETRNQLQTSKNQHLRQIEVMESEELIAQKKVRSEMIQMEDVLALIRKEYETLRIEFEQNMAANEQTAPINREMRHLITSLQNHNGQLKGEVQRYKRKYKDTSTDNLKLRQELADALATLEGNKLQAATGAAGEEIKQENSTGVKEENSNNVSASGQTNQTNSGNDTNVAIKEENHISAEDEADDEASGKDVKDGIKQEKLSSGDAAAAEKKDSPGPGNSTSSATNSVPVKNEKDSKDGVKGKDVKAVESETVRDLKAQLKKALNDQKEMKLLLDMYKGVSKDQRDKVQLMATEKKLRSEIEELRQQLKKLQESKREERKKLADEEALRKIKQLEEQKYELQKQMANHKPTDNSWGSGAPGTANYTRPFVGSHEEEALLNEMEVTGQAFEDMQEQNSRLIQQLREKDDANFKLMSERIKANQLHKLLREEKTVLEDQMATATTQIEAMHIVLRKLEEKERSLQATVASIEKELMLRQQAMEMHKRKAIESAQSAADLKLHLEKYHAQMKEAQQVVAEKTSSLEAEAYKTKRLQEELAQFKRKAERMKKMEMSGTTIDEVMIEEIREYKETLTCPSCKVKRKDAVLSKCFHVFCYDCLRTRYETRQRKCPKCNCAFGANDYHRLYLQ
Regarding B5, the MAPPIT interaction score in assay [4] was -0.0702.

B6: RasGAP1 (protein)
chain: MLLKKKRYMFDERDDNNINSPVAVEPSSNNNKMADTREVRIEEQLKVKIGEAKNLSSRNAANTSCSTQGTRDVYCTIALDQEEICRTPTIERTLTPFFGEEHQFKIPRRFRYLTIYLWDRDMKQDKPIGKIAIKREELHMYNHKDHWFSLRPVDQDSEVQGMVNVEVAFTEAQQTQSLSEGIDLGQHTLRHHQNLPHHSHQQRAHLNDYKENSELSNIQRASAAAASSSSAAMTLKTRAAGLFGHVHHPPSQTQHFPIINTTSTSSDQLSNWKSHGRFVGVTIKVPACVDLAKKQGTCDPFVVCTAHYSNKHQVTRRTKQRKKTVDPEFDEAMYFDLHIDADAGSTNTTGSNKSAGSLESSANKGYSIYPVGGADLVEIVVSVWHDAHGAMSDKVFLGEVRLPMLNKQEQQAVNPSAWYYLQPRSMTHSSRSLNATPRSCATPPGTRLSVDSTIGSLRLNLNYTADHVFPLATYDDLMNLLLESVDQRPITVSAVSILGELVSGKTEVAQPLVRLFTHTERIAPIIKALADHEISHLTDPTTIFRGNTLVSKMMDEAMRLSGLHYLHQTLRPVLSQIVAEKKPCEIDPSKIKDRSAVDTNLHNLQDYVERVFEAITKSADRCPKVLCQIFHDLRECAGEHFPSNREVRYSVVSGFIFLRFFAPAILGPKLFDLTTERLDAQTSRTLTLISKTIQSLGNLVSSRSSQQTCKEEFTVELYKKFCTEQHVDAVKHFLEVISTPSHASSSVHPAAAAATPLEPVLLKEGLMTKYPTSRKRFGRQFKQRHFRLTTHSLSYAKSKGKQPICDIPLQEIASVEQLKDKSFKMQNCFKIVHNDRSLIVQTTNCVEEREWFDLLHKICLMNSIRMQYFHPSAFVSGFYSCCGRSDENSPGCKKVLDKTMDYFQMDLVTALDPALDLQRIHTLIMSNMSVLESLLDPLTYHQSLSQTQHQQHNPLVPLATDLQKHSPQAFAEFKRTIEKLREKAYAIDRDHRDYKQGITRQLKYGSRQAPIGDDNYWHMMRAAGQLNQQHHQQQQHQQQQQQQQQQQLQQFQPQPVLPQMQNVRAYPYQPATSNMNAYCLHNMQYQQQRLPFHQQQQQHHQQLQQQQSQFQPLRSHQLQRHNNNLNNNNCGNGSSSSPSSTTSSVVAAPPSTTSSSQPAPPIY
As to B6, the MAPPIT interaction score in assay [5] was 0.645.

B7: tap (protein)
chain: MAACYNAYSAGSQSFEFDEDDDDASFDSGYEKSFETEAQLSSRRRLDFGTPPTPAIPQPYSGGTWDAVPLSSPPAGFVGLLDTSSNHSTRSGRTLVEHLNSRATNGVFDPPLTSTPVKSPEDPNAPRPKRKYAVGKNRVTRSRSPTQVVKIKRFRRMKANDRERNRMHNLNDALEKLRVTLPSLPEETKLTKIEILRFAHNYIFALEQVLESGGSINLDLEKLQNFTLSGERITKELFDALFVNPQPYPLFGRMFPYGQGMAPLAQHQTAPASHAEQPPAMGGFQHGMDYPQQPPGFDFTGSMRFYHQQQQQPHQPHHLQPNPQQESSPQQFSQEKYDLFRGSFDAAANLHSTNLDSGIHQQSSFYSQTPPWKDYPEDQAHVHPVPHQHSYKNFAPQV
For the molecule B7, in assay [6], the MAPPIT interaction score was -0.175.

For the origin of these results see the supplement of paper PMC10105736.
